Reference: PubChem BioAssay (Tox21)
Results filed as inconclusive are left out. Activity calls are given as the source filed them. Unless noted, calls follow the shape of the dose curve; as a rule, active = well fitted curve in the direction sought with a large enough effect in the repeat runs; inconclusive = weak or mixed curves; inactive = no such curve, though single readings can be large; an effect the other way counts as inactive or inconclusive.

How the values were obtained:
[1] = target: Thyrotropin receptor (Homo sapiens) (UniProt P16473); assay: qHTS assay to identify small molecule antagonists of the thyroid stimulating hormone receptor (TSHR) signaling pathway (AID 1259385; calls by dose curve; also: nearly all actives have a fitted effect of over 20% in size)
Thyrotropin receptor (Homo sapiens), sequence (P16473 whole entry, looked up): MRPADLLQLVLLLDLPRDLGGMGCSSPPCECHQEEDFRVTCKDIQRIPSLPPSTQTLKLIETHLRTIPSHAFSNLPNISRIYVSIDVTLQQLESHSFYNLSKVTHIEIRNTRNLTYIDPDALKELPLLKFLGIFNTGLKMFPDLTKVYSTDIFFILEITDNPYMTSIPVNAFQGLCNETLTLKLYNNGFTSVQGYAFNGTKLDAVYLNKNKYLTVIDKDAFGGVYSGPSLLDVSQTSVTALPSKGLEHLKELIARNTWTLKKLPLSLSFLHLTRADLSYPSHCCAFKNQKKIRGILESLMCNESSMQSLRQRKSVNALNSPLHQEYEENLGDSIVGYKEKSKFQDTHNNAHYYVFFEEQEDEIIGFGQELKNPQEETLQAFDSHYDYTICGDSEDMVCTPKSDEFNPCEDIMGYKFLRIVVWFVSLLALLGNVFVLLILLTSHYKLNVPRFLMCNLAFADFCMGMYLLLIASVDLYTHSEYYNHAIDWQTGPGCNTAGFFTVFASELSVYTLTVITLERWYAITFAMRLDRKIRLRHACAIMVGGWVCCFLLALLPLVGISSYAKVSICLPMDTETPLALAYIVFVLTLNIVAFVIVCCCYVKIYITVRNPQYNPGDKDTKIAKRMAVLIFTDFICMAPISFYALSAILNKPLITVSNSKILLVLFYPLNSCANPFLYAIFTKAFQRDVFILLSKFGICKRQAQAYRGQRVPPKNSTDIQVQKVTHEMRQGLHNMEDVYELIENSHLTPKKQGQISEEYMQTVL
In short: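 TSHR-HEK293 cells were plated and held 18 h at 37C/5% CO2, then given compound plus Ro20-1724 and stimulated with TSH at 1.5 ng/mL final. After 30 min at room temperature, cAMP was detected with cAMP-d2/anti-cAMP-cryptate (1 h) by fluorescence.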

[2] = qHTS assay to identify small molecule agonists of the estrogen receptor alpha (ER-alpha) signaling pathway in the presence of an antagonist - cell viability counter screen (AID 1259386);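 also: series mostly up to about 92 µM; cells exposed to compounds for 22 h at 37 °C before the viability read; nearly all actives have a fitted effect of over 30% in size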
In short: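 The test measures whether compounds kill ER-alpha reporter cells (VM7Luc4E2) under antagonist co-treatment (ICI-182,780, 10.0nM). Fluorescence from CellTiter-Fluor is read after a 22hr exposure.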

[3] = target: Progesterone receptor (Homo sapiens) (UniProt P06401); assay: qHTS assay to identify small molecule agonists of the progesterone receptor (PR) signaling pathway (AID 1346784; calls by dose curve; also: nearly all actives have a fitted effect of over 30% in size)
Progesterone receptor (Homo sapiens), sequence (P06401 whole entry, looked up): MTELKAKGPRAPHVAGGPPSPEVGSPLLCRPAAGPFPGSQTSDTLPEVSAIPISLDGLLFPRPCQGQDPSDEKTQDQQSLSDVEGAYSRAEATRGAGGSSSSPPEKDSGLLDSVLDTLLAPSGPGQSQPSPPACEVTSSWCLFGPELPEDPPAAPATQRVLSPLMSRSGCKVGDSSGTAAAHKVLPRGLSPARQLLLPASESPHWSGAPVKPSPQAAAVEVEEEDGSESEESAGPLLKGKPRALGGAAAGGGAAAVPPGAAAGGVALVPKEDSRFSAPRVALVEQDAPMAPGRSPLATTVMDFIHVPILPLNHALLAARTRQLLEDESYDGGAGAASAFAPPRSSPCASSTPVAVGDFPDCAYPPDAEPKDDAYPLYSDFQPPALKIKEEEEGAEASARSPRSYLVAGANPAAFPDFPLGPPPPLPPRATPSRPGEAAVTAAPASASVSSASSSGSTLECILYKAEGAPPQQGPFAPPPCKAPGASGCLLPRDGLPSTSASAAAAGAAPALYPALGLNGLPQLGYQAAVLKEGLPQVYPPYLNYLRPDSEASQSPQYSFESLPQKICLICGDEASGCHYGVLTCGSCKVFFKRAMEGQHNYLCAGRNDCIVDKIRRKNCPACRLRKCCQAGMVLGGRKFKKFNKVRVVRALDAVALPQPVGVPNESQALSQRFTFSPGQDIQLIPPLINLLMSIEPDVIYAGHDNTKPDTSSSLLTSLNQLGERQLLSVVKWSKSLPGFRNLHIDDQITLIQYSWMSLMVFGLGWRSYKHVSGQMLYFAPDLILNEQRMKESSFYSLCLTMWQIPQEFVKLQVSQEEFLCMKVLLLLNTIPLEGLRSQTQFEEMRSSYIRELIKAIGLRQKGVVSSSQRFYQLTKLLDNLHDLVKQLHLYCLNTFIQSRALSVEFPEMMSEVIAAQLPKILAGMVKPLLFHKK
In short: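 Fluorescence from LiveBLAzer B/G FRET substrate cleavage (2 hr, RT) reported PR activation in PR-UAS-bla HEK 293T cells treated 16 hr at 37C/5% CO2 with compounds; medium contained 2% charcoal-stripped FBS.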

[4] = target: Progesterone receptor (Homo sapiens) (UniProt P06401); assay: qHTS assay to identify small molecule antagonists of the progesterone receptor (PR) signaling pathway (AID 1346795; active = well fitted inhibition curve with a large enough effect in the signal ratio in the repeat runs, not every such curve was filed as active; the % refers to the signal ratio)
In short: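 Fluorescence intensity measured 2 hr after adding beta-lactamase FRET substrate to PR-UAS-bla HEK293T cells that had been co-treated 16 hr with compound and 1 nM R5020 (final concentration) in 2% charcoal-stripped FBS.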

[5] = qHTS assay to identify small molecule antagonists of the progesterone receptor (PR) signaling pathway - cell viability counter screen (AID 1346798); also: series mostly up to about 92 µM; nearly all actives have a fitted effect of over 50% in size
In short: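 CellTiter-Glo luminescence; PR-UAS-bla HEK293T, 3,000 cells/well; compound + R5020, 16 hr, 37C/5% CO2; 30 min RT before read.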

[6] = qHTS assay to identify small molecule agonists of the progesterone receptor (PR) signaling pathway - cell viability counter screen (AID 1346799; calls by dose curve; also: nearly all actives have a fitted effect of over 45% in size)
In short: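 In parallel with the beta-lactamase readout, cytotoxicity toward PR-UAS-bla HEK293T cells was measured by CellTiter-Glo luminescence following 16 hr compound incubation in 2% charcoal-stripped FBS medium.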

[7] = qHTS assay to identify small molecule antagonists of the TGF-beta/Smad signaling pathway - cell viability counter screen (AID 1346824); also: nearly all actives have a fitted effect of over 50% in size
In short: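 SBE-bla HEK 293T cells were plated overnight at 37 C, then given compounds in DMSO plus TGF-beta1 (added as 0.25 ng/mL solution) for 5 hr. After the bla read, CellTiter-Glo was added to the same wells and luminescence read after 30 min at room temperature.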

[8] = qHTS assay to identify small molecule agonists of the TGF-beta/Smad signaling pathway - cell viability counter screen (AID 1346829); also: top concentration of the series differs between compounds; nearly all actives have a fitted effect of over 45% in size
In short: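 Tox21 qHTS format: SBE-bla HEK 293T cells treated with DMSO-dissolved compounds for 5 hr; CellTiter-Glo luminescence after 30 min at room temperature.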

[9] = qHTS assay to identify small molecule agonists of the TGF-beta/Smad signaling pathway (AID 1346859; active = well fitted activation curve with a large enough effect in the signal ratio in the repeat runs, not every such curve was filed as active; the % refers to the signal ratio; also: series mostly up to about 77 µM)
In short: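 After overnight seeding, SBE-bla HEK 293T cells are dosed with compounds in DMSO and kept 5 hr at 37 C, 5% CO2. LiveBLAzer-type FRET substrate is then applied for 2 hr at room temperature.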

[10] = target: Thyrotropin-releasing hormone receptor (Homo sapiens) (UniProt P34981); assay: qHTS assay to identify small molecule antagonists of the thyrotropin-releasing hormone receptor (TRHR) signaling pathway (AID 1346877; active = well fitted inhibition curve with a large enough effect in the repeat runs, not every such curve was filed as active; also: series mostly up to about 51 µM)
Thyrotropin-releasing hormone receptor (Homo sapiens), sequence (P34981 whole entry, looked up): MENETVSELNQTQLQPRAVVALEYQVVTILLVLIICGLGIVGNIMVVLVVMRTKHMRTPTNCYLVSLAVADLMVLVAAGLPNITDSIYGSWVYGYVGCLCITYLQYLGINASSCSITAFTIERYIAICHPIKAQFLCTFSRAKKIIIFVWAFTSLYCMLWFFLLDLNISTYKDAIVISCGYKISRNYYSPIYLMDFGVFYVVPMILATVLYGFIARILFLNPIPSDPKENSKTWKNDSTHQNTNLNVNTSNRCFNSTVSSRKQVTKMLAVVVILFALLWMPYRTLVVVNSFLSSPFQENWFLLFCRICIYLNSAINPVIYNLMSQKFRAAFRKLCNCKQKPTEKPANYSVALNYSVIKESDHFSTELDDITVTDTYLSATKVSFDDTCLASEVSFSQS
In short: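 Overnight-plated (18 h, 37 °C) HEK293 cells expressing TRHR were dye-loaded 2 h, treated with compound, then stimulated with TRH at 1 nM final. Fluorescence intensity was captured every second for 3 min.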

[11] = target: Thyrotropin-releasing hormone receptor (Homo sapiens) (UniProt P34981); assay: qHTS assay to identify small molecule agonists of the thyrotropin-releasing hormone receptor (TRHR) signaling pathway (AID 1346891; calls by dose curve;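 also: HEK293 cells expressing TRHR with calcium dye readout; series mostly up to about 58 µM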)
In short: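 Compounds were tested as agonists at 15 concentrations, in triplicate, on TRHR-Hek293 cells; calcium-sensitive dye fluorescence was recorded for 3 min following addition.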

[12] = Human pregnane X receptor (PXR) small molecule agonists, qHTS cell viability counter screen (AID 1346977); also: nearly all actives have a fitted effect of over 50% in size
In short: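 Viability counter screen: CellTiter-Fluor signal in PXR-Luc HepG2 cells, 24hr compound exposure, 37C, 5% CO2.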

[13] = Caspase-3/7 induction in HepG2 cells by small molecules, qHTS assay (AID 1346978); also: nearly all actives have a fitted effect of over 15% in size
In short: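 Wild-type HepG2 cells (2,000/well) were settled 5 h at 37 C, 5% CO2, then exposed to compounds in DMSO for 17 h. Caspase-3/7 activity was read by luminescence 30 min after adding Caspase-Glo 3/7 reagent at room temperature.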

[14] = Caspase-3/7 induction in CHO-K1 cells by small molecules, qHTS cell viability counter screen (AID 1346979); also: nearly all actives have a fitted effect of over 35% in size
In short: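 Viability readout by fluorescence (CellTiter-Fluor) on wild-type CHO-K1 cells exposed for 16hr at 37C and 5% CO2 to compounds delivered in DMSO; reagent incubated 1hr before reading.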

[15] = Caspase-3/7 induction in CHO-K1 cells by small molecules, qHTS assay (AID 1346980); also: nearly all actives have a fitted effect of over 15% in size
In short: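 Wild-type cells were seeded at 1,500 per well and settled 5 hr at 37 C, 5% CO2, then exposed to DMSO-dissolved compounds for 17 hr. Caspase-Glo 3/7 reagent was added, and luminescence was read after 30min at room temperature.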

[16] = Caspase-3/7 induction in HepG2 cells by small molecules, qHTS cell viability counter screen (AID 1346981); also: series mostly up to about 92 µM; nearly all actives have a fitted effect of over 30% in size
In short: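 Treatment of HepG2 cells with DMSO-delivered compounds ran 16 hr at 37 C following a 5-hr pre-incubation of 2,000 cells/well. CellTiter-Fluor fluorescence, read after 1 hr, served as the viability measure in a qHTS format.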

[17] = target: Nuclear receptor subfamily 1 group I member 2 (Homo sapiens) (UniProt O75469); assay: Human pregnane X receptor (PXR) small molecule agonists, qHTS assay (AID 1346982); also: nearly all actives have a fitted effect of over 35% in size
Nuclear receptor subfamily 1 group I member 2 (Homo sapiens), sequence (O75469 whole entry, looked up): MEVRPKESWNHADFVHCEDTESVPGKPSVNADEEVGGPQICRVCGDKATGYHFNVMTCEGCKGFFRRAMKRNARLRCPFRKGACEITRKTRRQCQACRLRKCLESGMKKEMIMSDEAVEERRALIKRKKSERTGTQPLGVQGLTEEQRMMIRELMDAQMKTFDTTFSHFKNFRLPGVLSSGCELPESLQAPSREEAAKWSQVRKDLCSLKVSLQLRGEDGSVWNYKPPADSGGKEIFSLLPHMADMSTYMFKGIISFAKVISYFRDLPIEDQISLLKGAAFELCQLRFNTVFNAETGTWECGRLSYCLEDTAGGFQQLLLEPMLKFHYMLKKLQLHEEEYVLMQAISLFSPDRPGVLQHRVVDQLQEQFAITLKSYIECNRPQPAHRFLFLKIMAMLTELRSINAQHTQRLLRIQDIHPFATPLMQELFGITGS
In short: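 Stable HepG2 line reporting PXR-mediated CYP3A4 expression via luciferase. Treatment: 24 hr with compounds in DMSO at 37 C. Detection: ONE-Glo luminescence.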

[18] = target: Nuclear receptor subfamily 1 group I member 2 (Rattus norvegicus) (UniProt Q9R1A7); assay: Rat pregnane X receptor (rPXR) activation by small molecules, qHTS assay (AID 1346983); conditions: rPXR luciferase reporter cells, One-Glo luminescence, 24 h; stronger effect = higher value; also: nearly all actives have a fitted effect of over 20% in size
Nuclear receptor subfamily 1 group I member 2 (Rattus norvegicus), sequence (Q9R1A7 whole entry, looked up): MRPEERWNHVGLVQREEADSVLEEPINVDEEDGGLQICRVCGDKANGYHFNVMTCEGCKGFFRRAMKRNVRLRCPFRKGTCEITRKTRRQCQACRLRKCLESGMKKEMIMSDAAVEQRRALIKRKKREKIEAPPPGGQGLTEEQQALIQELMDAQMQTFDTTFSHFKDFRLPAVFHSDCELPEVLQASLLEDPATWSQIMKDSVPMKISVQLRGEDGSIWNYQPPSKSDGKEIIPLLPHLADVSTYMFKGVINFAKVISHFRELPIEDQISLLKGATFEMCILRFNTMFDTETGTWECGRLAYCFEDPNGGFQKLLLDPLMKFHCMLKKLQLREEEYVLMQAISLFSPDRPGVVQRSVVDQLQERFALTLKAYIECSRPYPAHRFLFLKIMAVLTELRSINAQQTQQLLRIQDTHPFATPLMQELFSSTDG
In short: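 Cell-based rPXR luciferase reporter assay, 2,000 cells per well, rested 5hr at 37 C before compound addition in DMSO, then 24 hr at 37 C. One-Glo reagent was added and luminescence read after 30 min at room temperature.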

[19] = target: Nuclear receptor subfamily 1 group I member 2 (Homo sapiens) (UniProt O75469); assay: CYP3A4 induction through human pregnane X receptor (PXR) by small molecules, qHTS assay (AID 1346984); also: nearly all actives have a fitted effect of over 40% in size
In short: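 After 24 h at 37C with compound, DPX-2 cells (HepG2, co-transfected PXR response element and CYP3A4 promoter-luciferase) got 3uM final P450-Glo Luciferin-IPA for 3 h; One-Glo luminescence followed.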

[20] = target: Nuclear receptor subfamily 1 group I member 2 (Homo sapiens) (UniProt O75469); assay: Human pregnane X receptor (PXR) activation by small molecules, qHTS assay (AID 1346985); also: nearly all actives have a fitted effect of over 40% in size
In short: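 DPX-2 cells (HepG2 co-transfected with a PXR response element and a CYP3A4-promoter luciferase construct) were seeded at 2,000 per well, rested 5 hr at 37C, then exposed to DMSO-dissolved compounds for 24 hr. Activation was read as luciferase luminescence.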
% is scaled to controls: 0 for no effect and ±100 for the full control effect.

C[Si]1(C)O[Si](C)(C)O[Si](C)(C)O[Si](C)(C)O1
inactive: outcome [1] | Potency [2] | Potency [3] | Potency [4] | outcome [5] | outcome [6] | outcome [7] | outcome [8] | outcome [9] | outcome [10] | outcome [11] | Potency [12] | Potency [13] | Potency [14] | outcome [15] | Potency [16] | Potency [17]

OC1C(O)C(O)C(O)C(O)C1O (stereo not given)
inactive: outcome [1] | Potency [2] | Potency [3] | Potency [4] | outcome [5] | outcome [6] | outcome [7] | outcome [8] | outcome [9] | outcome [10] | outcome [11] | Potency [12] | Potency [13] | Potency [14] | outcome [15] | Potency [16] | Potency [17] | max activation [18] -0.165% | Potency [19] | outcome [20]

COCCCN
inactive: outcome [1] | Potency [2] | Potency [3] | Potency [4] | outcome [5] | outcome [6] | outcome [7] | outcome [10] | outcome [11] | Potency [12] | Potency [13] | Potency [14] | outcome [15] | Potency [16] | Potency [17]

CCCOC(=O)c1ccccc1
inactive: outcome [1] | Potency [2] | Potency [3] | Potency [4] | outcome [5] | outcome [6] | outcome [7] | outcome [8] | outcome [10] | outcome [11] | Potency [12] | Potency [13] | Potency [14] | outcome [15] | Potency [16] | Potency [17] | max activation [18] -6.55% | Potency [19] | outcome [20]

COC(=O)c1cccnc1
inactive: outcome [1] | Potency [2] | Potency [3] | Potency [4] | outcome [5] | outcome [6] | outcome [7] | outcome [8] | outcome [9] | Potency [12] | Potency [14] | outcome [15] | Potency [16] | Potency [17] | max activation [18] -1.84% | Potency [19] | outcome [20]

O=C(O)Cn1c(=O)n(Cc2ccc(Br)cc2F)c(=O)c2ccc(Cl)cc21
inactive: outcome [1] | Potency [2] | Potency [3] | Potency [4] | outcome [5] | outcome [6] | outcome [7] | outcome [8] | outcome [10] | outcome [11] | Potency [12] | outcome [15]

CCCCCCCCCCO
inactive: outcome [1] | Potency [2] | Potency [3] | Potency [4] | outcome [5] | outcome [6] | outcome [7] | outcome [9] | outcome [10] | outcome [11] | Potency [12] | Potency [14] | outcome [15] | Potency [16] | Potency [17]

C=C(C)CNCC
inactive: outcome [1] | Potency [2] | Potency [3] | Potency [4] | outcome [5] | outcome [6] | outcome [7] | outcome [10] | outcome [11] | Potency [12] | Potency [13] | Potency [14] | outcome [15] | Potency [16] | Potency [17]
